Hits are enriched below; roughly 3% of the tested compounds scored in any of these assays.
Sm TGR block: S. mansoni TGR enzyme inhibition; purified TGR, DTNB reduction, TNB absorbance 405 nm; Potency, µM (series often up to 114 µM), without a hit: top-dose activity change, negative = inhibition, usual class: inhibitors; 360,000 tested, 3% active; AID 485364; active = well fitted inhibition curve with a large enough effect; inconclusive = small, poorly fitted or top-dose-only effect; inactive = no such curve, though single readings can be large or run the other way; note: % is set by controls: 0 for no effect and ±100 for the full control effect; nearly all actives have a fitted effect of over 60% in size
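TGR 20 nM + NADPH 100 uM (dispensed conc.), cpd preinc 15 min RT; start with NADPH (500 uM addition) then DTNB (15 mM addition). Kinetic TNB absorbance, 405 nm filter. Four-parameter Hill fit across titration.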
SARS PLP yeast: SARS-CoV PLP inhibition in yeast; S. cerevisiae expressing SARS-CoV PLpro, growth rescue; Potency, µM (series often up to 32.9 µM), for inactives: at the top dose activity, positive = growth rescue, most hits filed as activators; 330,000 tested, 0.19% active; AID 485353; calls by dose curve; note: 0% is about no effect; nearly all actives have a fitted effect of over 55% in size
The depositor's hits bear a star; ? = inconclusive; / = not tested or not shown. Potency is the fitted concentration of half-maximal effect.

SMILES	Sm TGR block	SARS PLP yeast
Cc1nn(Cc2ccc(Cl)cc2Cl)c(C)c1NC(=O)c1nn(C)cc1Cl	49%	-6%
CCc1nnc(SCc2nc(-c3ccccc3F)oc2C)c2cc3sccc3n12	0%	/
COc1ccc(S(=O)(=O)Nc2cc(C)c(O)c(S(=O)(=O)c3ccccc3)c2)cc1	56µM*	-2%
Cc1cc(C)n2c(=O)c3ccc(Cl)cc3nc2c1C#N	3%	-8%
O=c1[nH]c(=O)n(Cc2ccco2)c(O)c1C=NCCN1CCOCC1	-29%	?
CNc1oc(C)nc1S(=O)(=O)c1ccc(C)cc1	0%	1%
CC1CCC(NC(=O)c2ccc3c(c2)N(Cc2cccc(Cl)c2)C(=O)c2ccccc2S3=O)CC1 (centres undefined)	7%	/
Cc1ccc(Cl)cc1N1CCN(C(=O)CCC(=O)O)CC1	-16%	0%
CCOc1ccc(NC(=S)NCc2ccco2)cc1	-23%	6%
CC(=O)c1ccc(OCc2cc(C(=O)N3CCC(c4ccncc4)CC3)no2)cc1	45µM*	-15%
COc1ccc(-c2nc3sc(CCNC(=O)C(=O)Nc4cccc(NC(C)=O)c4)c(C)n3n2)cc1	18%	/
O=C(Nc1cccc(Cl)c1)c1cccnn1	4%	0%
CCOc1ccc(CCNC(=O)CCc2c(C)nc3c(-c4ccccc4)c(C)nn3c2C)cc1OCC	-9%	/
O=S(=O)(Nc1nc2n(n1)C(c1ccc(F)cc1)C=C(c1ccccc1)N2)c1ccccc1 (centres undefined)	1%	/
Cc1ccc(NC(=O)Nc2c[nH]c(=O)[nH]c2=O)c(Cl)c1	-3%	/
CCc1nn(CC(=O)NCCCOC)c(=O)c2cc3ccccc3n12	13%	/
CCOC(=O)CSc1nnc(NCC(=O)OC)c(=O)[nH]1	16µM*	5%
COC(=O)CSc1nc2c(c(-c3ccco3)c1C#N)CCCC2	3.2µM*	-5%
COc1ccc(-n2nc(C(=O)N3CCCCC3C)c3c4ccccc4n(C)c3c2=O)cc1Cl (centres undefined)	1%	/
N#Cc1ccc(Oc2cccc3cccnc23)c([N+](=O)[O-])c1	0%	-1%
CC1CCCN(S(=O)(=O)c2ccc3c(c2)CCN3C(=O)CCC(=O)O)C1 (centres undefined)	6%	/
CCc1cnc2c(c1SCC(=O)Nc1ccc(OC)c(OC)c1)c(=O)n(C)c(=O)n2C	3%	/
COc1ccc(-n2nc(C(=O)N3CCCCC3)c3c4ccccc4n(C)c3c2=O)cc1Cl	4%	/
Cc1cc(F)ccc1NC(=O)c1c(C)oc2c1C1=NCCN1C=N2	-3%	/
COc1ccc(NC2CC(=O)N(c3cccc(C)c3)C2=O)cc1 (centres undefined)	35µM*	3%
SMILES	Sm TGR block	SARS PLP yeast
Cc1cn2c(=O)cc(COc3cccc(NC(=O)c4ccc(C(C)(C)C)cc4)c3)nc2s1	-4%	/
Cc1cccc2cc(CN(C(=O)c3cccc(Cl)c3)c3ccccc3)c(=O)[nH]c12	21%	/
CC(C)(C)OC(=O)N1CCC(c2c(C(=O)NC3CCN(Cc4ccccc4)CC3)cnn2-c2ccc(F)cc2F)CC1	4%	/
O=C(CSCc1ccccc1)N1CCN(C(=O)c2ccco2)CC1	45µM*	20%
CCCOc1ccc(C(=O)NC(=S)Nc2nc3ccc(C)cc3s2)cc1	14%	7%
O=C(/C=C/c1ccccc1)CC(O)(c1ccccc1)C(F)(F)F (centres undefined)	28µM*	-33%
CC(=O)Oc1c(C)cc(O)c2ccccc12	40µM*	-5%
Cc1cc(-c2csc(NC(=O)c3ccc(=O)[nH]c3)n2)c(C)n1Cc1ccco1	45µM*	0%
COCCCNc1oc(COc2ccc(Cl)cc2Cl)nc1C#N	20µM*	-2%
Cc1ccc2cc3cc(C(=O)N4CCN(C(=O)c5ccco5)CC4)sc3nc2c1	45µM*	-3%
CCN(CC)C(=O)c1sc(NC(=O)Cc2cccs2)c(C#N)c1C	-8%	-1%
CC(=O)c1sc(NC(=O)c2ccc(Br)o2)nc1C	-27%	-7%
COc1ccc(C[C@H]2CN3C(=NC[C@@H]3C)N2CCNC(=O)CCC2CCCCC2)cc1	16µM*	0%
CC(=O)N1CCc2c(sc3c2c(=O)n(-c2ccccc2C)c(=O)n3CC(=O)c2ccccc2)C1	-3%	/
C=C(C)CSc1nc2sc3c(c2c(=O)n1CCCC)CCCC3	12%	/
COc1cc(NS(=O)(=O)c2ccc(NC(=S)NC(=O)/C=C/c3ccco3)cc2)ncn1	40µM*	-1%
Cc1ccc(NC(=O)Cn2cc(S(=O)(=O)c3ccc(C)cc3)c(=O)c3cc4c(cc32)OCO4)cc1	-6%	/
CC(C)N(CC#CC(O)(c1ccccc1)c1ccccc1)C(C)C	40µM*	-1%
Cc1ccc2scc(N3CCCCC3C)c(=O)c2c1 (centres undefined)	-2%	/
CCCCC(=O)Nc1nnc(SCc2cc(=O)n3cc(C)ccc3n2)s1	-2%	/
CC(C)N(C(=O)CSc1cn(CC(=O)N2CCCCCC2)c2ccccc12)C(C)C	-4%	/
Cc1nc2ccc(S(=O)(=O)CCC(=O)Nc3ccc(C)c(C)c3)cc2s1	-3%	/
COc1ccc(-n2nc3c(c2NC(=O)c2ccc(Br)o2)CS(=O)(=O)C3)cc1	35µM*	18%
CCC(C)n1c(=N)c(S(=O)(=O)c2ccc(C)cc2)cc2c(=O)n3cc(C)ccc3nc21 (centres undefined)	17%	/
O=C1NC(=O)N(c2ccccc2)C(=O)/C1=C\c1ccc([N+](=O)[O-])o1	8.9µM*	1%
SMILES	Sm TGR block	SARS PLP yeast
Cc1ccc(C)c(S(=O)(=O)N2CCN(C(=O)C3CC3C)CC2)c1 (centres undefined)	-3%	1%
Cc1ccc(-n2nc(C)c3c(C)cc(=O)n(CC(=O)Nc4cccc(C)c4C)c32)cc1	1%	/
CC(=O)Nc1cccc(C(=O)/C=C/c2ccco2)c1	28µM*	-17%
CCOC(=O)c1ccccc1NC(=O)NCc1cccn1Cc1ccc(F)cc1	2%	/
CCOC(=O)Cn1c(-c2cccs2)cc2cc(Cl)ccc21	-1%	/
COc1ccc(C2CC(=O)c3c(C)nc(N4CCN(C=O)CC4)nc3C2)c(OC)c1 (centres undefined)	-5%	/
Cc1cc(C)c(C(=O)N2CCCC(CNS(=O)(=O)c3cccs3)C2)o1 (centres undefined)	-3%	-1%
CCNc1ccc(Br)cc(C(=O)/C=C/c2ccc(Cl)cc2Cl)c1=O	2.2µM*	-66%
O=C(COc1ccccc1Cl)N1CCN(c2ccccn2)CC1	-2%	-1%
Cc1ccc2[nH]c3c(=O)n(CC(=O)Nc4ccc(Br)cc4C)ncc3c2c1	1%	/
CCOC(=O)C1CCN(C(c2cccc(F)c2)c2c(O)cc(C)n(CCOC)c2=O)CC1 (centres undefined)	18µM*	/
Cc1nn(CC(=O)Nc2ccc(OC(F)(F)F)cc2)c(=O)c2c(C)n(-c3ccc(Cl)cc3)nc12	4%	/
CCOc1ccc(/C=C2\SC(=S)NC2=O)cc1OC	-8%	-4%

Screening data (PubChem BioAssay)
